Assay outcomes as filed in PubChem.
KCNQ2 enhance: enhances the rat KCNQ2 potassium channel; O88943; CHO-K1 KCNQ2, FluxOR thallium flux fluorescence; hits give high values; B-score at 10 µM; 310,000 tested, 0.54% active; AID 2239;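 active means fluorescence ratio B-score at least 3 SD of library B-scores, with initial fluorescence B-score within 3 of them, cut at about 5.3 in these data; same plate scores as AID 2156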;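 further: B-score of peak minus minimum over baseline fluorescence ratio after K+ and Tl+ stimulus; positive B-score means potentiation of KCNQ2 with more thallium influx and brighter signal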
KCNQ2 inh: inhibitors of rat KCNQ2 potassium channel. CHO-K1 KCNQ2, FluxOR thallium flux, 20 min; hits give low values. B-score at 10 µM. 310,000 tested, 1.1% active. O88943;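 active means fluorescence ratio B-score at most minus 3 library SDs, with starting brightness B-score within 2 library SDs, cut at about -5.5 in these data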
Kir21 conf inh: confirmation of mouse Kir2.1 potassium channel inhibitors | Kir2.1-expressing cells, FluxOR thallium flux fluorescence; hits give low values | 2,300 tested, 41% active | AID 2032 | Tl flux remaining, % of negative control (hits give low values), % at 10 µM | shares compounds with KCNQ2 enhance;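 active means Primary-screen hit whose thallium flux fell at least 3 control SD below untreated wells in both duplicates, with normal baseline fluorescence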;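 further: 0% = blank wells without stimulus and 100% = stimulated no-compound controls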
HEK293 Tl flux: counter-screen for Kir2.1 inhibitors: effect in parental HEK293 cells; FluxOR thallium flux fluorescence; 0% = unstimulated blank wells; 2,300 tested, 19% active; FluxOR signal as % of negative control (100 = no effect), % at 10 µM; shares compounds with KCNQ2 enhance; AID 2105;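 active means dye signal at least 3 control SD above or below untreated wells in both duplicates, raw fluorescence within 3, either direction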;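 further: percent is based on the flux ratio of peak minus minimum fluorescence over baseline F0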
CHO-K1 Tl ctr: counter-screen for KCNQ2 potentiators: effect in parental CHO-K1 cells. shares compounds with KCNQ2 enhance. FluxOR thallium flux fluorescence; zero = vehicle mean+3SD, 100% = vehicle-minus-blank window. activity increase over 3SD of controls, % at 10 µM. 1,200 tested, 43% active. AID 2282;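 active means signal rise of at least 3 SD above the untreated control mean, in both duplicate wells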;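 further: counter screen of KCNQ2 potentiator hits so any rise reflects channel-independent effects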
KCNQ1 sel pot: tests whether KCNQ2 potentiators also act on human KCNQ1. shares compounds with KCNQ2 enhance. activation over 3SD threshold, % at 10 µM. 1,200 tested, 28% active. CHO KCNQ1 stable, FluxOR thallium flux fluorescence; beyond 3SD, as % of vehicle-control signal;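 active means fluorescence ratio rise of at least 3 SD of vehicle wells above their mean, in both replicate wells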;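 further: 0% = vehicle mean plus 3 SD and 100% = vehicle minus unstimulated blank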
KCNQ2 pot confirm: rat KCNQ2 channel potentiator confirmation; shares compounds with KCNQ2 enhance; CHO-KCNQ2 cells, FluxOR thallium flux fluorescence; potentiation, less the hit threshold, % at 10 µM; 1,200 tested, 68% active; AID 2287;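 active means fluorescence ratio rising 3 SD or more over the vehicle control mean in both replicates, plus primary screen hit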;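 further: peak minus minimum thallium fluorescence divided by baseline after K/Tl stimulus; 0% = vehicle mean plus 3 SD and 100% = vehicle minus unstimulated blank difference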
Kir21 spec: mouse Kir2.1 off-target activity of KCNQ2 potentiators; activity over 3SD threshold, % at 10 µM; shares compounds with KCNQ2 enhance; HEK293 Kir2.1, FluxOR thallium flux fluorescence; 1,200 tested, 2% active;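 active means fluorescence ratio rise of at least 3 SD above the vehicle-control mean, seen in both replicates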;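 further: 0% = vehicle mean plus 3 SD and 100% = vehicle minus no-stimulus blank window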
KCNQ2 W236L MoA: KCNQ2 potentiators acting on retigabine-insensitive rat KCNQ2 W236L mutant; shares compounds with KCNQ2 enhance; CHO KCNQ2-W236L, automated patch clamp current; current increase over 3SD of negative controls (%), hits give high values, % at 25 µM; 940 tested, 10% active; AID 2558;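 active means current increase at least 3 SD of the untreated controls above them in both duplicate recordings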
Target sequence (O88943 whole entry W236L, looked up): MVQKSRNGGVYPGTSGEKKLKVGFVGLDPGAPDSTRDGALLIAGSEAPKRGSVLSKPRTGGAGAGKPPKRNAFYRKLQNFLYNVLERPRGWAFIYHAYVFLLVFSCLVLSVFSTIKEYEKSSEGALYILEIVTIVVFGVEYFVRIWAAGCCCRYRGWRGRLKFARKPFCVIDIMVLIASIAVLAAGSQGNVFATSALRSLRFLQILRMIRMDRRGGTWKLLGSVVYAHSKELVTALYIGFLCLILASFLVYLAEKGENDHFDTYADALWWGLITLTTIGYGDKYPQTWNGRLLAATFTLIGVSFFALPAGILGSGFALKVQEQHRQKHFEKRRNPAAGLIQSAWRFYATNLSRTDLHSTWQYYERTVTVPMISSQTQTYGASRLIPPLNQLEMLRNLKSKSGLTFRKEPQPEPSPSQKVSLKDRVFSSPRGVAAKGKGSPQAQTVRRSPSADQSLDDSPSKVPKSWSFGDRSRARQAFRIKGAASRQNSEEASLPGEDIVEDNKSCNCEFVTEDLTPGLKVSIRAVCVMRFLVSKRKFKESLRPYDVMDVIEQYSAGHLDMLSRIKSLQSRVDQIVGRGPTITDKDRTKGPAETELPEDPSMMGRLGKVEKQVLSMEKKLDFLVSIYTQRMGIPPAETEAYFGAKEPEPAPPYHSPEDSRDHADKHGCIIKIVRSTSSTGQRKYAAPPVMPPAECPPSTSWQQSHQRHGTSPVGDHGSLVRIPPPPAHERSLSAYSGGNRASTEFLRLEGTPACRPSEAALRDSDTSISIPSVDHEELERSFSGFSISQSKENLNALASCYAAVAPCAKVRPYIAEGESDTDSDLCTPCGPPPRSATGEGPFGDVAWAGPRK
* = called active by the depositor; i = inactive; nt = not tested or not shown. Rows were chosen to be rich in hits. Some 1.6% of all compounds tested hit in one or more screens of this group.

SMILES | KCNQ2 enhance | KCNQ2 inh | Kir21 conf inh | HEK293 Tl flux | others
CCOc1ccc(CCNC(=O)COC(=O)c2ccc(OC(C)C)cc2)cc1OCC | nt | i | nt | nt
COc1cccc(-c2nnn(CC(=O)N3CCC(C)CC3)n2)c1 | 0.52 | i | nt | nt
C=CCNCc1cccn1-c1sc2c(c1C#N)CCCC2 | 0.43 | i | nt | nt
CCOc1ccc(NC(=O)Nc2cc(C(=O)O)ccc2N2CC3CC(C2)c2cccc(=O)n2C3)cc1 (stereo not drawn) | nt | i | nt | nt
Cc1c(S(=O)(=O)N2CCN(c3cccc(C(F)(F)F)c3)CC2)c(=O)n(C)c(=O)n1C | 9.6* | i | i | i | CHO-K1 Tl ctr=5.5*;KCNQ1 sel pot=51*;KCNQ2 pot confirm=-22;Kir21 spec=-39
CCn1c(SCc2cccc(OC)c2)nc2ccccc2c1=O | nt | i | nt | nt
S=C(NCc1ccccc1)N1CCN(Cc2ccc3c(c2)OCO3)CC1 | nt | i | nt | nt
COc1cc(/C=C(/NC(=O)c2ccccc2)C(=O)Nc2ccc(O)cc2)c([N+](=O)[O-])cc1OC | 0.84 | i | nt | nt
Cc1cc(C#Cc2c(-c3ccccc3)n(C)c3ccccc23)ccc1F | 0.71 | i | nt | nt
O=C(COc1ccccc1Br)NCc1ccco1 | 0.03 | i | nt | nt
CCC(C)(C)NC(=O)C1CC(=O)N(CCc2ccc(F)cc2)C1 (stereo not drawn) | nt | i | nt | nt
Cc1ccc(C)c(CN2CCC(CNC(=O)Nc3ccc(C)c(C)c3)CC2)c1 | 7.6* | i | i | i | CHO-K1 Tl ctr=60*;KCNQ1 sel pot=-11;KCNQ2 pot confirm=10*;Kir21 spec=-31;KCNQ2 W236L MoA=i
COC(=O)c1ccc(/C=N/N2CCN(Cc3ccccc3Cl)CC2)cc1 | nt | i | nt | nt
Cc1noc(C)c1CSCC(=O)Nc1ccccc1N1CCCCC1 | nt | i | 56%* | 76%*
Cc1c(O)ccc2c(O)c(NC(=O)c3ccc4c(c3)CCC(C)(C)O4)c(=O)oc12 | 0.55 | i | nt | nt
O=S(=O)(Nc1nc2ccccc2nc1NCC1CCCO1)c1cc(Cl)ccc1Cl (stereo not drawn) | nt | i | nt | nt
COC(=O)c1ccccc1C(=O)c1ccc2c(c1)NC(=O)CO2 | 1.7 | i | nt | nt
CCc1ccc(NC(=O)CC2C(=O)N(c3ccc(C)cc3)C(=O)N2C2CC2)cc1 (stereo not drawn) | nt | i | nt | nt
Cc1cccc(C(C)C)c1NC(=O)CN1C(=O)NC2(CCc3ccccc32)C1=O (stereo not drawn) | nt | i | nt | nt
O=C(Nc1cccc(C(F)(F)F)c1)c1cccnc1 | 1.8 | i | nt | nt
C/C(=N\NC(=O)c1cccc(Br)c1)c1ccccn1 | 7.7* | i | i | i | CHO-K1 Tl ctr=-19;KCNQ1 sel pot=-11;KCNQ2 pot confirm=-23;Kir21 spec=-36
CCn1c(SC/C=C/c2ccccc2)nnc1-c1cccs1 | nt | i | 48%* | i
COc1ccc(C(OCC(O)CNC(C)c2ccccc2)c2ccc(OC)cc2)cc1 (stereo not drawn) | nt | i | nt | nt
CC1CCC(C(C)C)C(OC(=O)COC(=O)c2cc(O)ccc2N)C1 (stereo not drawn) | 0.16 | i | nt | nt
Oc1ccc2ccccc2c1CNc1ccc(Br)cc1 | nt | i | nt | nt
SMILES | KCNQ2 enhance | KCNQ2 inh | Kir21 conf inh | HEK293 Tl flux | others
CC(C)NCC(O)Cn1c2c(c3ccccc31)CCc1c-2cnn1-c1ccccc1 (stereo not drawn) | nt | i | 54%* | i
NC(=O)C1CCN(CC(=O)NC2CCCc3ccccc32)CC1 (stereo not drawn) | 1.5 | i | nt | nt
Cc1ccc(CSc2nnc(CCNC(=O)OC(C)(C)C)o2)cc1 | nt | i | 29%* | i
Cc1nc2ccc(Br)cc2c(-c2ccccc2)c1C(=O)O | nt | i | nt | nt
CCCCOc1ccc(Cc2c(Cl)nc(SC)nc2N2CCOCC2)cc1 | nt | i | nt | nt
NNC(=O)C(Cc1cnc[nH]1)NC(=O)OCc1ccccc1 (stereo not drawn) | nt | i | nt | nt
C=CCN1C(=O)c2ccc(C(=O)N3CCN(S(=O)(=O)c4cc(C)ccc4C)CC3)cc2C1=O | 0.04 | i | nt | nt
CN(c1ccccc1)c1ccc(/C=C/[N+](=O)[O-])cc1 | nt | i | i | i
CCOCCCNC(=O)c1cc2c(-c3ccc(Cl)cc3)nn(C)c2s1 | 0.84 | i | nt | nt
COc1cc(CNCCCN2CCOCC2)cc(Cl)c1OCC(=O)NC(C)(C)C | 0.64 | i | nt | nt
COc1ccccc1C1(CCNC(C)c2cccs2)CCOC(C(C)C)C1 (stereo not drawn) | 0.28 | i | 40%* | 72%*
CCN(CC)CCN1C(=O)c2oc3ccccc3c(=O)c2C1c1cccc(Br)c1 (stereo not drawn) | 1.2 | i | nt | nt
Cc1cccc(N2CCN(C(=O)c3ccc(N4CCCC4=O)cc3)CC2C)c1 (stereo not drawn) | 2.3 | i | nt | nt
COc1cccc(CN2CCNC(=O)C2CC(=O)N(C)CC2CCOCC2)c1 (stereo not drawn) | nt | i | nt | nt
CC(Sc1nnc(C(F)(F)F)n1C)C(=O)Nc1ccc(S(N)(=O)=O)cc1 (stereo not drawn) | nt | i | nt | nt
COc1ccc(CC(=O)Nc2nc(C(C)(C)C)cs2)cc1 | nt | i | 30%* | i
C/C(=N\NC(=O)Cc1ccc(Cl)cc1)c1ccccc1O | 4 | i | nt | nt
CCCCn1c(-c2csc(CCC)c2)n[nH]c1=S | 9.1* | i | i | 172%* | CHO-K1 Tl ctr=-14;KCNQ1 sel pot=-14;KCNQ2 pot confirm=20*;Kir21 spec=-49;KCNQ2 W236L MoA=i
CCCOC1CCCN(C(=O)c2cc(Cl)c(Cl)cc2C(=O)O)C1 (stereo not drawn) | 8.6* | i | i | i | CHO-K1 Tl ctr=-11;KCNQ1 sel pot=-18;KCNQ2 pot confirm=-8;Kir21 spec=-34
CCOC(=O)C1CCN(Cc2c(O)ccc3ccccc23)CC1 | 0.29 | i | 70%* | i
CCc1nn(C(C)C(=O)N2CCN(Cc3ccccc3)CC2)c(=O)c2cc3occc3n12 (stereo not drawn) | nt | i | nt | nt
COc1ccccc1-c1nnc(SCC(=O)Nc2ccc(N3CCOCC3)cc2)n1C | 0.82 | i | nt | nt
CNc1cc(CSc2ccc(Cl)cc2)nc(C)n1 | 1.2 | i | nt | nt
CN(C)CC1CCCCC1C1(O)c2ccccc2CSc2sccc21 (stereo not drawn) | 1.5 | i | 69%* | i
COC(=O)C1Cc2c([nH]c3ccccc23)C2(CCN(Cc3ccccc3)CC2)N1 (stereo not drawn) | nt | i | 68%* | i
c1nc2nc3c(c(N4CCOCC4)n2n1)CCCC3 | 17* | i | i | i
COc1ccc(C(=O)O/N=C/c2ccc(S(=O)(=O)c3ccc(Cl)cc3)nc2)cc1 | nt | i | nt | nt
CCOc1ccc(CN(C)CC(O)COC(c2ccc(OC)cc2)c2ccc(OC)cc2)cc1 (stereo not drawn) | nt | i | 58%* | i
